{"source": "PubChem BioAssay AID1220", "about": "(Sanford-Burnham Center for Chemical Genomics, 2008)", "note": "Out of some 190,000 compounds screened, about 1,300 (0.68%) were called active. The full list was thinned out, with actives kept by preference. Unmarked numbers belong to inactive results. Rule as the data show it: active = inhibition above about 50%; inactive = the rest.", "data": [{"biological_target": "Mannose-6-phosphate isomerase (Homo sapiens) (UniProt P34949)", "sequence (P34949 whole entry, looked up)": "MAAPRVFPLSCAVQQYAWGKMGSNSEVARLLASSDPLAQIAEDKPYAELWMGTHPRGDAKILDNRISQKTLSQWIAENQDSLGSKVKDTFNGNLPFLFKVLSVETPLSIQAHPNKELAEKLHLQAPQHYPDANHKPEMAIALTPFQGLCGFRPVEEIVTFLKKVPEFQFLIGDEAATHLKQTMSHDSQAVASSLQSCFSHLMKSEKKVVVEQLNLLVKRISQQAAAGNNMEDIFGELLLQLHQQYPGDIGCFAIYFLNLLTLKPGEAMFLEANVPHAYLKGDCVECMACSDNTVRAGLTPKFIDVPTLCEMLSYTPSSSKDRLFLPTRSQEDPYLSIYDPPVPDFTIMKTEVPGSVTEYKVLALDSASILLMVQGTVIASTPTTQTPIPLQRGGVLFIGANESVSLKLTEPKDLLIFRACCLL", "assay": "MPI inhibition at elevated mannose 6-phosphate – biochemical, fluorescence intensity, high mannose 6-phosphate, primary screen (AID 1220)", "conditions": "recombinant PMI enzyme, coupled fluorescence intensity; at 20 µM; active compounds read high", "values": [{"smiles": "CCN(CC)c1ccc(/C=N/NC(=O)OC)c(O)c1", "inhibition": "27.7%"}, {"smiles": "COC(=O)COC(=O)c1ccc(Oc2nc(OC)nc(N(C)C)n2)cc1", "inhibition": "8.1%"}, {"smiles": "O=C(O)c1cccc(N2C(=O)c3cccc(Oc4ccc(Cl)cc4)c3C2=O)c1", "inhibition": "-8.6%"}, {"smiles": "O=C(COC(=O)/C=C/c1cccc([N+](=O)[O-])c1)NCCCN1CCCC1=O", "inhibition": "-2.9%"}, {"smiles": "CCOc1ccc(C(C)NC(=S)NC2CCCCC2)cc1OCC", "note": "(configuration not stated)", "inhibition": "6%"}, {"smiles": "O=C(O)C1=C[C@H](c2ccccc2)C[C@H](OCc2ccc(CO)cc2)O1", "inhibition": "2.2%"}, {"smiles": "COC(=O)C(CCSC)NC(=O)CNS(=O)(=O)c1ccc(Br)cc1", "note": "(configuration not stated)", "inhibition": "-7.6%"}, {"smiles": "COc1cc([N+](=O)[O-])cc2sc(NC(=O)C(C)(C)C)nc12", "inhibition": "17%"}, {"smiles": "O=C(N/N=C/c1cc([N+](=O)[O-])ccc1O)c1ccc2c(c1)OCCO2", "inhibition": "-16.7%"}, {"smiles": "Cc1ccc(C(=O)N/N=C/c2ccc(N3CCOCC3)cc2)c(C)c1", "inhibition": "-8%"}, {"smiles": "CCSc1nc2ccc(OC)cc2cc1C#N", "inhibition": "14.3%"}, {"smiles": "COc1ccc(CCNc2ccc(S(=O)(=O)N3CCCC3)cc2[N+](=O)[O-])cc1", "inhibition": "-0.1%"}, {"smiles": "NC1=NC(=O)C(CC(=O)NCc2ccccc2)S1", "note": "(configuration not stated)", "inhibition": "-10.3%"}, {"smiles": "O=C1/C(=C\\c2ccco2)SC(=S)N1c1ccc(O)cc1", "inhibition": "39.1%"}, {"smiles": "COc1ccc(-n2c(C)c3c(OC)cccc(=O)c3c2C)cc1", "inhibition": "46.4%"}, {"smiles": "Cc1cc(NC(=O)COC(=O)c2ccco2)no1", "inhibition": "-0.8%"}, {"smiles": "O=C(COC(=O)/C=C/c1ccccc1[N+](=O)[O-])NCC(F)(F)F", "inhibition": "-8.8%"}, {"smiles": "COc1ccc(N2CC(O)=C(c3nc(-c4ccc(F)cc4)cs3)C2=N)cc1Cl", "inhibition": "-5.1%"}, {"smiles": "O=C(NCc1ccccc1)C1=C[C@H](c2ccc3c(c2)OCO3)C[C@H](OCCCCO)O1", "inhibition": "64.5% (active)"}, {"smiles": "Cc1ccc(-n2ncc(C#N)c2/N=C/N2CCOCC2)cc1", "inhibition": "14.1%"}, {"smiles": "S=C(NCc1ccc(Cl)c(Cl)c1)Nc1ccc2c(c1)OCO2", "inhibition": "10.2%"}, {"smiles": "CN1CCN(C2=CC3=CC(=C(C#N)C#N)CCC3CC2)CC1", "note": "(configuration not stated)", "inhibition": "61.8% (active)"}, {"smiles": "CSc1nc(O)c(C2OC(=O)c3ccccc32)c(=O)[nH]1", "note": "(configuration not stated)", "inhibition": "8.9%"}, {"smiles": "COc1cc(N2CCCC2)c(OC)cc1C=O", "inhibition": "53.6% (active)"}, {"smiles": "COc1ccc2c(c1)c1ncn(Cc3ccco3)c(=O)c1n2C", "inhibition": "0.7%"}, {"smiles": "CCN1C(=O)/C(=C/C=C2/Sc3ccc4ccccc4c3N2CCO)SC1=S", "inhibition": "-5.4%"}, {"smiles": "Cc1ccc(CN(Cc2ccco2)C(=S)Nc2ccccc2C)cc1", "inhibition": "8.6%"}, {"smiles": "O=[N+]([O-])c1cc2c(cc1/C=N/n1cnnc1)OCO2", "inhibition": "13%"}, {"smiles": "Nc1c(C(=O)NCc2ccccc2)c2nc3ccccc3nc2n1CCCN1CCOCC1", "inhibition": "49%"}, {"smiles": "CNS(=O)(=O)c1cc(C(=O)OCC(=O)NC2CCCc3ccccc32)ccc1Cl", "note": "(configuration not stated)", "inhibition": "9.4%"}, {"smiles": "COc1ccccc1CNC(=O)Nc1cccs1", "inhibition": "-15.1%"}, {"smiles": "COC(=O)C1=C(C)OC(N)=C(C#N)C1c1ccco1", "note": "(configuration not stated)", "inhibition": "2.9%"}, {"smiles": "COc1ccc(-n2cnc3cc([N+](=O)[O-])ccc32)cc1", "inhibition": "3.2%"}, {"smiles": "Cc1nnc(N/N=C/c2ccc(-c3ccccc3F)o2)n1N", "inhibition": "33.4%"}, {"smiles": "O=C1c2ccccc2-c2onc3ccc(NCCCn4ccnc4)c1c23", "inhibition": "14.4%"}, {"smiles": "O=C(c1ccccc1)c1c2c(cc3sc4ccccc4[n+]13)-c1cccc3cccc-2c13", "inhibition": "51.7% (active)"}, {"smiles": "C/C(CCc1ccco1)=N\\NC(=O)CNc1c(Br)cc(Br)cc1Br", "inhibition": "-2.7%"}, {"smiles": "O=C(O)CCCNc1cc(N2CCC3(CC2)OCCO3)c2noc3c2c1C(=O)c1ccccc1-3", "inhibition": "54.1% (active)"}, {"smiles": "CCCCCCCCCS(=O)(=O)Nc1cc(C)ccn1", "inhibition": "7.7%"}, {"smiles": "COc1ccc(NC(=O)C2CCN(C(=O)NCc3ccccc3)CC2)cc1", "inhibition": "13%"}, {"smiles": "S=C(Nc1ccc2c(c1)OCCO2)Nc1ccc2c(c1)OCO2", "inhibition": "62.7% (active)"}, {"smiles": "Oc1ccc2c(c1)C1CCCC1(N1CCOCC1)O2", "note": "(configuration not stated)", "inhibition": "24.6%"}, {"smiles": "Fc1ccccc1COc1ccc2ccccc2c1CNc1nn[nH]n1", "inhibition": "-1.6%"}, {"smiles": "CCOC(=O)/C(=C/c1ccc(OC(=O)c2ccccc2)cc1)C(C)=O", "inhibition": "4.7%"}, {"smiles": "COc1ccc(CC(=O)Nc2ccccc2C(=O)N2CCOCC2)cc1", "inhibition": "5.3%"}, {"smiles": "Cc1ccc(C2CC(=O)N3CN(c4ccc(Br)cc4)CSC3=C2C#N)o1", "note": "(configuration not stated)", "inhibition": "-40.7%"}, {"smiles": "COc1ccc(S(=O)(=O)Nc2cc3c(C(C)=O)c(C)oc3c3ccccc23)cc1", "inhibition": "-0.8%"}, {"smiles": "CCCn1c(O)c(CN2CCCCC2)c(C)c(C#N)c1=O", "inhibition": "57.4% (active)"}, {"smiles": "COc1cc(CNn2cn[nH]c2=S)cc(Br)c1OCc1ccccc1F", "inhibition": "0.2%"}, {"smiles": "CCN(CC)c1ccc(/C=N/N2CCOCC2)c(O)c1", "inhibition": "53.7% (active)"}, {"smiles": "O=C(C1CCCCC1)N1CCN(S(=O)(=O)c2ccc(Br)cc2)CC1", "inhibition": "1.8%"}, {"smiles": "COc1cc(CNc2ccc(N3CCCC3)cc2)ccc1OCc1ccccc1F", "inhibition": "55.7% (active)"}, {"smiles": "CN(C)C(=C(C#N)C#N)N1CCN(c2ccc(Cl)c(Cl)c2)CC1", "inhibition": "6.1%"}, {"smiles": "O=C(Cn1cnc2sc(-c3ccccc3)cc2c1=O)NCc1ccccc1", "inhibition": "-8.4%"}, {"smiles": "Cc1ccc(C2C(C#N)=C(N)Oc3n[nH]c(C)c32)cc1", "note": "(configuration not stated)", "inhibition": "8.4%"}, {"smiles": "NC(=O)C1=C[C@@H](c2csc3ccccc23)C[C@@H](OCCCCO)O1", "inhibition": "59.2% (active)"}, {"smiles": "Cc1[nH]c2ccccc2c1CCNC(=O)c1ccc2c(c1[N+](=O)[O-])C(=O)c1ccccc1C2=O", "inhibition": "53.9% (active)"}, {"smiles": "Cc1nnc(N/N=C/c2ccc([N+](=O)[O-])cc2)n1N", "inhibition": "68.7% (active)"}, {"smiles": "Cc1cc(C)n2c(SC/C(O)=C(\\C#N)c3nc4ccccc4[nH]3)nnc2n1", "inhibition": "53.4% (active)"}, {"smiles": "CS(=O)(=O)c1ccc(C(=O)N2CCc3ccccc3C2)cc1", "inhibition": "-6.6%"}, {"smiles": "O=c1ccnc(NCCc2ccccc2)[nH]1", "inhibition": "-1.8%"}, {"smiles": "CCOc1cc(NC(=S)NCc2ccco2)c(OCC)cc1NC(C)=O", "inhibition": "7.1%"}, {"smiles": "CCOc1cc(N2CCOCC2)c(OCC)cc1NC(=O)C1CCCC1", "inhibition": "-1%"}, {"smiles": "CCNc1nc(Cl)nc(NCCOc2ccc(C)cc2)n1", "inhibition": "0.4%"}, {"smiles": "CCC(=O)Nc1cc2c(C)cc(=O)oc2cc1C", "inhibition": "-14.2%"}, {"smiles": "O=C(CNc1ccc2ccccc2c1)NNC1=NCCC1", "inhibition": "52.9% (active)"}, {"smiles": "CCc1nc2ccc(C(=O)Nc3ccc(NC(C)=O)cc3)cc2nc1CC", "inhibition": "7.1%"}, {"smiles": "CSCCC(NC(=O)c1ccco1)C(=O)OCc1cc([N+](=O)[O-])cc2c1OCOC2", "note": "(configuration not stated)", "inhibition": "5.4%"}, {"smiles": "Cc1ccc(NCCC(=O)c2cccs2)cc1Cl", "inhibition": "18.9%"}, {"smiles": "CC(C)C(=O)NC(c1ccco1)c1c(O)ccc2ccccc12", "note": "(configuration not stated)", "inhibition": "56.9% (active)"}, {"smiles": "CCC(=O)NCCNc1nc2cc(C)cc(C)c2cc1C#N", "inhibition": "12.8%"}, {"smiles": "CC1=C(Sc2nc3ccccc3[nH]2)C(=O)NC(C)(C)C1", "inhibition": "0.2%"}, {"smiles": "CN(C)S(=O)(=O)c1cc(NC(=O)Cn2ccsc2=N)ccc1Cl", "inhibition": "-0.6%"}, {"smiles": "CCC(C)(C(=O)NC1CCCCC1)N(C(=O)C1CCC(=O)N1)c1ccc(C)cc1", "note": "(configuration not stated)", "inhibition": "-0.7%"}, {"smiles": "CCS(=O)(=O)c1ccc2oc(=O)c(/C=C(\\O)c3ccc(Cl)cc3)nc2c1", "inhibition": "17.4%"}, {"smiles": "Cc1ccc([C@H]2C(C#N)=C(N)Oc3cc(C)oc(=O)c32)o1", "inhibition": "-11.4%"}, {"smiles": "CSc1cccc(NC(=S)N(CCCN2CCCC(C)C2)Cc2cccs2)c1", "note": "(configuration not stated)", "inhibition": "4.6%"}, {"smiles": "O=C(NC1CC1)c1cc(Cl)ccc1[N+](=O)[O-]", "inhibition": "12.7%"}, {"smiles": "CC(C)OCCCNC(=S)NNC(=O)C(c1ccccc1)c1ccccc1", "inhibition": "-14.8%"}, {"smiles": "CCN(C(=O)CN1CCN(c2ccccc2)CC1)c1c(N)n(Cc2ccccc2)c(=O)[nH]c1=O", "inhibition": "7.8%"}, {"smiles": "CCOc1cc(N2CCOCC2)c(OCC)cc1NC(=O)c1nc2nc(C)cc(C)n2n1", "inhibition": "14.6%"}, {"smiles": "Cc1ccc(NS(=O)(=O)c2cc([N+](=O)[O-])ccc2NNC(=S)Nc2cc(C)ccc2C)c(C)c1", "inhibition": "9.1%"}, {"smiles": "CC(=O)NC(c1ccccc1)c1cc([N+](=O)[O-])c2cccnc2c1O", "note": "(configuration not stated)", "inhibition": "58% (active)"}, {"smiles": "CCc1nc2c(sc3nc4c(cc32)COC(C)(C)C4)c(=O)n1CCN(CC)CC", "inhibition": "3.8%"}, {"smiles": "CCOC(=O)/C(C#N)=C/c1cc2ccccc2nc1Cl", "inhibition": "21.1%"}, {"smiles": "N#CCn1c2ccccc2c2nc3ccccc3nc21", "inhibition": "55.3% (active)"}, {"smiles": "CCOC(=O)c1ccc(Cn2cnc3ccccc3c2=O)cc1", "inhibition": "11.7%"}, {"smiles": "O=C(COC(=O)Cc1ccccc1[N+](=O)[O-])NCc1ccccc1Cl", "inhibition": "-4%"}, {"smiles": "OC(COc1ccc2c(c1)OCO2)CN1CCN(c2ccc(F)cc2)CC1", "note": "(configuration not stated)", "inhibition": "-1%"}, {"smiles": "COc1cc2c(cc1NCc1ccccn1)oc1ccccc12", "inhibition": "56.9% (active)"}, {"smiles": "Cc1cc(C)c2c(N)c3cccc(C)c3nc2n1", "inhibition": "5.4%"}, {"smiles": "O=C(O)c1cc2c(ccc3ccccc32)o1", "inhibition": "9.6%"}, {"smiles": "CC(/C=N\\NC(=O)CN1CCN(Cc2ccccc2)CC1)=C\\c1ccco1", "inhibition": "9.7%"}, {"smiles": "Cc1ccc2cccc(OCCOCCOc3ccccc3Br)c2n1", "inhibition": "35.7%"}, {"smiles": "Cc1c(NC(=O)C2CCCO2)cccc1[N+](=O)[O-]", "note": "(configuration not stated)", "inhibition": "0.2%"}, {"smiles": "Cc1cccc2cc(C3CC(c4cccs4)=NN3C(=O)CCC(=O)O)c(Cl)nc12", "note": "(configuration not stated)", "inhibition": "8.9%"}, {"smiles": "C=CCSC1=N/C(=C\\c2cc(OCC)c(OC(C)=O)c([N+](=O)[O-])c2)C(=O)S1", "inhibition": "38.8%"}]}]}
